HT1080 IDH1KD tx: qHTS for induction of synthetic lethality in tumor cells producing 2HG: qHTS for the HT-1080-IDH1KD cell line. Potency, µM (top dose mostly 46.1 µM), hits mostly cytotoxic. AID 686971, 2013. HT-1080 IDH1 knockdown viability, ATP luminescence, 48 h. 2% of 360,000 active
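CellTiter-Glo luminescence after 48 h compound exposure at 37 degrees C of IDH1-knockdown HT-1080 cells in 5% FBS RPMI. %Activity scaled between DMSO wells and cell-free media wells, with curves fitted and assigned curve classes.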
IL-1B inflam inh: qHTS for Inhibitors of Inflammasome Signaling: IL-1-beta AlphaLISA Primary Screen | THP-1 LPS/ATP IL-1B secretion, AlphaLISA, 16 h; active compounds read low | activity change, % at 57.5 µM | 4.7% of 360,000 active | AID 743279, 2014; in the data active = activity change below about -50%; inconclusive = mostly about -30% to -49%
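THP-1 cells pretreated 1 hr with compounds (up to 57.5 uM final), then stimulated with LPS (250 ng/mL final) plus ATP (1.25 mM final); secreted IL-1B measured by AlphaLISA after 16 hr, decreased signal indicating inhibition.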
HT1080-NT tox: qHTS for induction of synthetic lethality in tumor cells producing 2HG: qHTS for the HT-1080-NT fibrosarcoma cell line; HT-1080-NT fibrosarcoma viability, CellTiter-Glo ATP luminescence, 48 h; Potency, µM (top dose mostly 46.1 µM), actives largely listed as cytotoxic; 1.6% of 360,000 active; AID 686970, 2013;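 note: NT is the 2HG producing partner of a matched IDH1 knockdown line; nearly all actives have a fitted effect of over 55% in size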
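Viability of the 2HG-overproducing fibrosarcoma line after 48 hours of compound exposure at 37 degrees C was determined by luminescence with CellTiter-Glo, and concentration-effect curves were then fitted and categorized.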
TDP1 cell CPT: qHTS for Inhibitors of human tyrosyl-DNA phosphodiesterase 1 (TDP1): qHTS in cells in presence of CPT | chicken DT40 Tdp1-/-;hTDP1 cells + 20 nM CPT, ATP luminescence, 48 h | Potency, µM (titrated, usually from 46.2 µM), most hits filed as inhibitors | 12% of 420,000 active | AID 686979, 2013; note: nearly all actives have a fitted effect of over 55% in size
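Cell growth measured by CellTiter-Glo luminescence after a minimum 48 h, 37 C compound exposure with 20 nM CPT in Tdp1-knockout DT40 cells stably expressing hTDP1, seeded 400/well; qHTS titration format.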
TDP1 cell noCPT: qHTS for Inhibitors of human tyrosyl-DNA phosphodiesterase 1 (TDP1): qHTS in cells in absence of CPT | DT40 Tdp1-/- hTDP1 cells, no CPT, ATP luminescence, 48 h | Potency, µM (highest dose often 46.2 µM), actives largely listed as inhibitors | 15% of 420,000 active | AID 686978, 2013; note: nearly all actives have a fitted effect of over 55% in size
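Growth kinetics read by CellTiter-Glo luminescence after ≥48 hr at 37 °C. Cells: DT40 Tdp1-/- stably carrying human TDP1, 400 per well, compound exposure in the absence of CPT (DMSO vehicle).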
A number is an active result; . = inactive; ? = inconclusive; / = not tested or not shown; [ ] = dose if it differs, or a comment. Hits are enriched below; roughly 19% of the tested compounds scored in any of these assays. Unless noted, calls come from the whole dose curve; as a rule, active = well fitted curve in the direction sought with a large enough effect; inconclusive = small, poorly fitted or top-dose-only effect, or another doubt; inactive = no such curve, though single readings can be large; an effect the other way counts as inactive or inconclusive.

SMILES	HT1080 IDH1KD tx	IL-1B inflam inh	HT1080-NT tox	TDP1 cell CPT	TDP1 cell noCPT
COc1ccc(Cl)cc1C(=O)C1CCCN(Cc2cnc(C)s2)C1 (stereo not drawn)	.	.	.	.	?
CCCCCCCCn1sccc1=O	8.2µM	-107.2	6.51µM	0.731µM	1.16µM
CC(C)[N+](C)(C)CC(O)CN(c1ccccc1)c1ccccc1 (stereo not drawn)	.	.	.	?	.
O=C1NCN(c2ccccc2)C12CCN(C(c1cc3ccccc3o1)c1nnnn1C1CCCC1)CC2 (stereo not drawn)	?	-65.2	?	?	?
COC(=O)C1=C(c2ccc(S(C)(=O)=O)cc2)C[C@@H]2CC[C@H]1N2C(=O)NCc1ccco1	.	.	.	.	.
CS(=O)(=O)c1ccc(C2=C(CNC(=O)c3ccc([N+](=O)[O-])cc3)[C@H]3CC[C@@H](C2)N3CCOc2ccccc2)cc1	.	.	.	?	15µM
CCCCC/C=C\C/C=C\C/C=C\C/C=C\CCCC(=O)Nc1ccc(O)cc1	/	/	/	26.6µM	21.1µM
CC(C)CN1C(=S)SC(C)(C)C1n1oc(=O)n(-c2ccc(Cl)cc2)c1=O (stereo not drawn)	?	.	?	?	.
COc1ccc(-c2nnc3sc(C4CCCCC4)nn23)cc1OC	.	?	.	18µM	15µM
CCCCOc1ccc(CN2CCN(CC)CC2)cc1	.	.	.	?	?
O=C(COC(=O)Cc1ccccc1)Nc1cc(S(=O)(=O)N2CCCCC2)ccc1Cl	.	.	.	.	.
COc1cc2c(cc1/C=C/[N+](=O)[O-])OCO2	8.2µM	.	4.11µM	5.8µM	2.31µM
CCC(COC(=O)NC)NC(=O)Oc1ccccc1 (stereo not drawn)	.	.	.	.	.
Cc1ccc(-n2sc3ccccc3c2=O)cc1	?	-103.0	?	2.91µM	3.26µM
C[C@H]1CCC[C@@H](O)CCC/C=C/c2cc(O)cc(O)c2C(=O)O1	8.91µM	?	?	?	20.6µM
CCCN(CC1CC1)CC(O)c1ccccc1 (stereo not drawn)	.	.	.	16.4µM	18.4µM
CC(C)OC(=O)c1c(N)n(Cc2ccco2)c2nc3ccccc3nc12	.	.	.	?	?
Cc1cccc(C)c1-n1nnnc1C(c1cccc2ccccc12)N1CCC2(CC1)C(=O)NCN2c1ccccc1 (stereo not drawn)	.	.	.	18.4µM	11.6µM
COc1ccc(C)cc1NC(=O)c1cccn(Cc2ccccc2Cl)c1=O	/	/	/	.	.
COc1ccc(OC(=O)N(C)C[C@H]2OCc3cnnn3CCCC(=O)N([C@H](C)CO)C[C@H]2C)cc1	.	.	.	.	.
CCCCn1c(=O)c(C(=O)Nc2ncccc2C)c(O)c2ccccc21	16.4µM	.	23.1µM	?	?
CCCNC(=O)Cn1cnc2sc(C(=O)N3CCC4(CC3)OCCO4)c(C)c2c1=O	.	.	.	.	.
COc1cccc(-n2c(/C=C\c3ccc(Cl)cc3)nc3ccccc3c2=O)c1	/	/	/	?	18.4µM
Cc1c(C(=O)N2CCC3(CC2)OCCO3)sc2ncnc(N3CCN(c4ccccn4)CC3)c12	.	-81	.	21µM	16µM
CCc1ccccc1Nc1nn2c(=O)c3ccc(C(=O)Nc4cc(C)cc(C)c4)cc3nc2s1	/	/	/	8.2µM	8.2µM
SMILES	HT1080 IDH1KD tx	IL-1B inflam inh	HT1080-NT tox	TDP1 cell CPT	TDP1 cell noCPT
CC[C@H]1C[C@H]2[C@@H]3CCC4=CC(=O)CC[C@@H]4[C@H]3CC[C@]2(C)[C@H]1O	/	/	/	?	.
Cc1oc(-c2cccc(Cl)c2)nc1CN1CCC(C(=O)NCCCN2CCN(c3cccc(Cl)c3)CC2)CC1	/	/	/	14.6µM	18.4µM
COC(=O)C1=C(c2ccc(F)cc2OCc2ccccc2)C[C@@H]2CC[C@H]1N2C(=O)N1CCOCC1	.	.	.	8.2µM	7.31µM
CCCCCCCCCOc1ccc2[nH]cc(CCN)c2c1	/	/	/	7.31µM	8.2µM
CCOc1cc(-c2ccc(N)c(OCC)c2)ccc1N	.	.	.	11.6µM	?
COc1ccc(C(=O)Cn2c(NCCO)nc3ccccc32)cc1	.	.	.	16.4µM	?
O=C(CCN1CC=C(c2ccccc2)CC1)NCc1ccccc1	.	.	.	.	.
C[C@H]1O[C@@H](O[C@H]2[C@@H](O)C[C@@H](O[C@H]3[C@@H](O)C[C@H](O[C@H]4CC[C@@]5(C)[C@H](CC[C@@H]6[C@@H]5CC[C@]5(C)[C@@H](C7=CC(=O)OC7)CC[C@]65O)C4)O[C@@H]3C)O[C@@H]2C)C[C@H](O)[C@@H]1O	/	/	/	0.32µM	0.11µM
COC(=O)C1=C(C(=O)OC)SC2(S1)C(C(=O)OC)=C(C(=O)OC)Sc1c2ssc1=O	1.16µM	-95.4	5.17µM	0.092µM	0.184µM
CC[C@@H](CO)NC(=O)[C@H]1C=C2c3cccc4[nH]cc(c34)C[C@H]2N(C)C1	/	/	/	.	.
CC1=CC(=O)OC2CC3OC4C[C@@H](C)C5OC6CC7O[C@]8(C)C/C=C\C9OC%10CC%11OC(CC(C)C%12OCCO%12)CC(O)[C@]%11(C)OC%10CC9OC8C[C@]7(C)O[C@]6(C)CCC5OC4C[C@]3(C)OC12 (stereo partly drawn)	.	.	.	29µM	?
CN(C(=O)Cc1ccc(Cl)c(Cl)c1)[C@H](CN1CCCC1)c1cccc(N=C=S)c1	/	/	/	11.9µM	13.3µM
CN(C)S(=O)(=O)c1cc(NC(=O)C[N+]23CCN(CC2)CC3)ccc1Cl	.	.	.	.	.
CCCCCCn1c(O)c(C=NC2CCCCC2N)c(=O)[nH]c1=O (stereo not drawn)	.	.	.	16.4µM	16.4µM
O=C1NC(=O)C(CCc2ccncc2)(CCc2ccncc2)C(=O)N1Cc1ccc(F)cc1	.	.	.	14.6µM	?
O=C(O)C1Cc2ccccc2N2CCCC12 (stereo not drawn)	.	.	.	.	.
CC(C)CCOP(=O)(c1ccc(N(C)C)cc1)C(O)c1ccc(Cl)cc1Cl (stereo not drawn)	16µM	-88	23µM	16µM	21µM
O=C(O)[C@@H](O)[C@H](O)[C@H](O)[C@@H](O)C(=O)O (tested in a mixture with another compound)	/	/	/	?	.
CN1CCN(c2cccc3c2C(=O)c2ccccc2C3=O)CC1	.	-59.6	.	?	.
Cn1c(O)c(/C=C2/C=CC=N2)c(=O)[nH]c1=O	.	?	.	16µM	16µM
Cc1ccc(CNCCc2ccccc2F)cc1	.	-72.0	.	.	.
C=C(C)c1cc2cc(C(C)=O)c(O)cc2o1	/	/	/	.[9.04 µM]	.[9.04 µM]
NC(Cc1ccc(F)cc1)c1csc(Nc2ncccn2)n1 (stereo not drawn)	6.51µM	.	5.8µM	7.31µM	5.8µM
CN1C(=O)C(=Cc2cn(CC(=O)N3CCCCC3)c3ccccc23)C(=O)N(C)C1=O	.	.	.	.	.
COC(=O)C1=C(c2ccccc2)C[C@@H]2CC[C@H]1N2C(=O)N1CCOCC1	.	.	.	?	?

Compound activity deposited in PubChem BioAssay by National Center for Advancing Translational Sciences (NCATS).
